Many of the other results were omitted from the sample, so hits are more common in it than they were.
G9a inh = qHTS Assay for Inhibitors of Histone Lysine Methyltransferase G9a; Potency, µM (titrated, usually from 102 µM), inactives show top-dose activity, negative = inhibition, most hits filed as inhibitors; AID 504332, 2011; 350,000 tested, 8.8% active; G9a H3K9 monomethylation, AlphaScreen, 2 h; also: % is scaled to controls: 0 for no effect and ±100 for the full control effect; nearly all actives have a fitted effect of over 75% in size
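Step 1: enzyme (final 20 nM) with compound, 15 min RT. Step 2: substrate peptide 500 nM and SAM 20 uM, 2 h RT. Step 3: anti-H3K9me1 antibody and AlphaScreen beads, 10 min, then plate read.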
VDR inhibitor = Inhibitors of the vitamin D receptor (VDR): qHTS | 400,000 tested, 0.93% active | Potency, µM, for the others: max response, negative = inhibition, most hits filed as inhibitors | VDR-SRC2-3 peptide fluorescence polarization, 2 h | Vitamin D3 receptor (Homo sapiens), P11473; also: % is scaled to controls: 0 for no effect and ±100 for the full control effect
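Fluorescence polarization assay of small-molecule disruption of VDR binding to coregulator peptide SRC2-3. Compounds and controls pin-transferred, then read after 2 h incubation at ambient room temperature.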
Sfp inh = qHTS Assay for Inhibitors of Bacillus subtilis Sfp phosphopantetheinyl transferase (PPTase). 4'-phosphopantetheinyl transferase ffp (Bacillus subtilis), Q9F4F7. 310,000 tested, 3.5% active. Biochemical Sfp PPTase activity, qHTS. Potency, µM, for the others: largest response in the series, negative = inhibition, usual class: inhibitors;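 also: the enzyme is Sfp with the accession as filed and its product quenches rhodamine fluorescence; 0% = enzyme reaction without inhibitor and -100% = no enzyme wells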
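Compounds were incubated with enzyme (final 15 nM) for 15 min at room temperature before substrate addition started the reaction. Fluorescence at 525 nm excitation, 598 nm emission was recorded immediately and after 30 minutes.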
12-LOX inh = Primary qHTS assay for inhibitors of human arachidonate 12S-lipoxygenase (ALOX12): Round 2; Polyunsaturated fatty acid lipoxygenase ALOX12 (Homo sapiens), P18054; purified 12hLO, xylenol orange hydroperoxide absorbance; Potency, µM (doses to about 108 µM), without a hit: at the highest dose activity change, negative = inhibition, usual class: inhibitors; 580,000 tested, 1.1% active; AID 1671190, 2021; also: % is scaled to controls: 0 for no effect and ±100 for the full control effect
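Hydroperoxide product was detected by ferrous iron/xylenol orange as the 573 to 405 nm absorbance ratio. Arachidonic acid at 40 uM (final) was turned over for 30 min at room temperature by 150 nM human 12hLO, pH 7.0 Hepes buffer, after 15 min compound preincubation.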
GRP78 ERSR act = qHTS for Inducers of the Endoplasmic Reticulum Stress Response (ERSR) in Human Glioma: qHTS | U87-MG GRP78 promoter luciferase reporter, 16 h | Potency, µM, without a hit: at the top dose activation, most hits filed as activators | 420,000 tested, 0.02% active | AID 602332, 2012; also: series mostly up to about 76 µM; % of control where 0% means no effect; nearly all actives have a fitted effect of over 35% in size
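Stably transfected U87-MG glioma cells carrying a GRP78-based luciferase sensor; 16 h compound incubation. Luminescence end-point read 10 min after Bright-Glo addition at room temperature.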
* = called active by the depositor; u = inconclusive; x = not tested or not shown; [ ] = remark or other dose. Calls follow the shape of the dose curve; as a rule, active = well fitted curve in the direction sought with a large enough effect; inconclusive = small, poorly fitted or top-dose-only effect, or another doubt; inactive = no such curve, though single readings can be large; an effect the other way counts as inactive or inconclusive. Potency is read from the fitted curve at half-maximal effect.

SMILES	G9a inh	VDR inhibitor	Sfp inh	12-LOX inh	GRP78 ERSR act
CC(=O)c1ccc(N2CCN(C(=O)C3CCC3)CC2)cc1	u	3%	89µM*	3%	0%
CCn1c2c(c(=O)n3ncc(C(=O)Nc4ccc(OC(F)(F)F)cc4)c13)CN(Cc1ccc(OC)cc1)CC2	13µM*	-13%	x	u	2%
O=C(NCCOc1ccccc1)c1cc([N+](=O)[O-])ccc1N1CCOCC1	34%[12.7 µM]	2%	x	0%	-6%
COc1ccc(NC2CC(=O)N(c3ccccc3)C2=O)cc1 (stereo not given)	-10%	-12%	-17%	22%	9%
O=Cc1ccc2noc(-c3ccc(Cl)cc3)c2c1	22µM*	-12%	-5%	u	3%
Cc1c(C(=O)Nc2cccc(S(=O)(=O)N3CCCC3)c2)oc2c(F)cccc12	x	x	x	1%	x
CC1CCC/C(=C\Nc2ccc(O)cc2)C1=O (stereo not given)	u	-30%	45µM*	u	4%
CCOC(=O)/C=C1\CN(CCC(C)C)S(=O)(=O)c2ccccc21	35µM*	24%	0%	5%	-3%
CC(=O)Nc1ccc(/C=N/Nc2nc3ccccc3s2)cc1	-3%	-5%	-8%	18%	-1%
COC(=O)CSc1nc2cc3c(cc2cc1C)OCO3	u	-20%	-6%	3%	-1%
COc1ccc(Nc2cnc3ccc(-c4ccc(OC)c(OC)c4)nn23)cc1	x	x	x	5%[176 µM]	x
CCN(Cc1ccccc1)S(=O)(=O)c1ccc(C(=O)N(CCCN(C)C)c2nc3c(F)cccc3s2)cc1	u	-14%	79µM*	u	-5%
O=C(Nc1ccc(F)cc1)N1CCC(O)(c2csc(CN3CCN(c4ccccn4)CC3)n2)CC1	x	x	x	12%	x
CC(C)Oc1ccc(C(=O)Nc2nnc3n2CCS3)cc1	17%[59 µM]	3%	x	-7%	-8%
CC(=O)Nc1cc(NC(C)=O)cc(C(=O)OCC(=O)c2ccc3c(c2)OCO3)c1	10µM*	-3%	x	-9%	6%
CC(NC(=O)/C=C/c1ccc(Br)cc1)C1CC2CCC1C2 (stereo not given)	x	x	x	-8%	x
Brc1ccccc1C1=Nn2c(nnc2-c2ccccc2)SC1	32µM*	-10%	79µM*	-13%	-9%
O=C1N(c2ccccc2)CCN1c1ccccc1	-1%[0.501 µM]	4%	7%	-4%	12%
CCCCN(C)CCC(=O)Nc1cccc(F)c1	x	x	x	-35%	x
CC(C)C(=O)Nc1ccc(NC(=O)c2ccco2)cn1	35µM*	u	2%	-23%	-4%
COC(=O)c1sc(N2CCCCC2)c(C#N)c1N	-31%	4%	-4%	2%	0%
CCOc1ccc(C(=O)NC(=S)Nc2ccc(N3CCCCC3)cc2)cc1[N+](=O)[O-]	6.3µM*	u	20µM*	u	-3%
N#Cc1ccc(CN2CCC3(Cc4ccccc4CNC3=O)C2)cc1 (stereo not given)	x	x	x	0%[6.33 µM]	x
CN(CC(=O)Nc1ccc(Cl)cc1)CC(=O)Nc1cccc(Br)c1	45µM*	8%	12%	-9%	1%
O=C(CC1CC2CCC1C2)NC12CC3CC(CC(C3)C1)C2 (stereo not given)	x	x	x	-6%	x
SMILES	G9a inh	VDR inhibitor	Sfp inh	12-LOX inh	GRP78 ERSR act
c1cc(CN2CCCCC2)cc(OCCCNc2nc3ccccc3s2)c1	17%[12.7 µM]	-5%	3%	u	-2%
N#Cc1ccc(OCC(=O)Nc2cc(S(=O)(=O)N3CCOCC3)ccc2N2CCOCC2)cc1	71µM*	0%	14%	8%	-2%
Cc1ccc(-n2c(C)nc3oc4ccccc4c(=O)c3c2=O)cc1	56µM*	11%	7%	-20%	8%
Cc1ccc(Cn2c(C3CCN(C(=O)c4ccc(C#N)cc4)CC3)n[nH]c2=O)cc1	x	x	x	6.3µM*	x
O=C(NO)c1ccccc1O	2µM*	-10%	-5%	u	-2%
CNC(=S)N/N=C/c1c(C)c(C(=O)c2ccc(F)cc2)n2ccccc12	-5%	-3%	-9%	35µM*	-3%
CCSc1ncc(Cl)c(C(=O)Nc2ccc(S(=O)(=O)N3CCC(C)CC3)cc2)n1	-35%[59 µM]	5%	x	-29%	0%

Screens deposited in PubChem by National Center for Advancing Translational Sciences (NCATS).
